A number with no mark means an inactive call. Results filed as inconclusive are left out. Activity calls are given as the source filed them. Unless noted, calls come from the whole dose curve; as a rule, active = well fitted curve in the direction sought with a large enough effect in the repeat runs; inconclusive = weak or mixed curves; inactive = no such curve, though single readings can be large; an effect the other way counts as inactive or inconclusive.

Experiment [1] concerns the target Luciferin 4-monooxygenase (Photinus pyralis) (UniProt P08659). As to the kind of experiment: qHTS assay to identify small molecule inhibitors of firefly luciferase (AID 1224835). Note: nearly all actives have a fitted effect of over 25% in size. Note: potency is the fitted concentration of half-maximal effect. In outline: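 Quantitative HTS format; KM concentrations of both substrates. Purified P. pyralis FLuc activity quantified from luminescence images.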
Background: Quantitative high-throughput screening tests each substance at several concentrations.

Experiment [2] in a line: qHTS assay to identify small molecule agonists of the constitutive androstane receptor (CAR) signaling pathway - cell viability counter screen (AID 1224836). Note: nearly all actives have a fitted effect of over 45% in size. In outline:
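HepG2 cells stably carrying hCAR and a CYP2B6-2.2kb reporter; 15-concentration compounds plus PK11195 (final 0.75 uM), 23 hr at 37 C/5% CO2. Viability read by CellTiter-Fluor fluorescence.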

For experiment [3], the target named is Nuclear receptor subfamily 1 group I member 3 (Homo sapiens) (UniProt Q14994). Briefly: qHTS assay to identify small molecule antagonists of the constitutive androstane receptor (CAR) signaling pathway (AID 1224838). Note: nearly all actives have a fitted effect of over 40% in size. Summed up:
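HepG2 cells stably carrying hCAR and a CYP2B6-2.2kb luciferase reporter, seeded 4 hrs before compound (15 concentrations). Stimulated with 50 nM CITCO for 24 hr at 37 C. ONE-Glo luminescence read after 30 min at room temperature.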

For experiment [4] the target is unchanged. Briefly: qHTS assay to identify small molecule agonists of the constitutive androstane receptor (CAR) signaling pathway (AID 1224839). Note: nearly all actives have a fitted effect of over 15% in size. Summed up: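 HepG2 cells stably co-transfected with hCAR and a CYP2B6-2.2kb luciferase reporter; compounds at 15 concentrations with 0.75 uM PK11195 present. After 24 hr at 37 C, luciferase read by ONE-Glo luminescence.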

Experiment [5] is described as follows: qHTS assay to identify small molecule antagonists of the estrogen related receptor signaling pathway with the pleiotropic PPARgamma coactivator (PGC) from Tox21 10K library - cell viability counter screen (AID 1224840; active = well fitted cell-killing curve with a large enough effect in the repeat runs, not every such curve was filed as active; note: nearly all actives have a fitted effect of over 40% in size). In outline:
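PGC/ERR cells (2,000/well) plated 6 h, then compound-treated for 17.5 h at 37 C. Viability measured by CellTiter-Fluor fluorescence after 30 min at 37 C, multiplexed with the pathway assay.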

Experiment [6] can be described thus: qHTS assay to identify small molecule antagonists of the estrogen related receptor signaling pathway with the pleiotropic PPARgamma coactivator (PGC) from Tox21 10K library (AID 1224841; call rule not given here; note: actives are mostly falling curves and most rising ones were filed inactive; nearly all actives have a fitted effect of over 50% in size). Summed up:
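PGC/ERR cell line, 2,000 cells/well, pre-incubated 6 hours at 37 C, then exposed to compounds for 18 hours at 37 C; luciferase read with One-Glo luminescence after 30 min at room temperature.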

A short description of experiment [7]: qHTS assay to identify small molecule agonists of the estrogen related receptor signaling pathway with the pleiotropic PPARgamma coactivator (PGC) from Tox21 10K library (AID 1224842). Note: nearly all actives have a fitted effect of over 15% in size. In outline:
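PGC/ERR reporter cells (NTP line) were seeded 2,000 per well, rested 6 h at 37 C/5% CO2, then pin-dosed with compounds in DMSO for 18 h at 37 C; luciferase read by One-Glo luminescence after 30 min at room temperature.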

Experiment [8] concerns the target Thyrotropin receptor (Homo sapiens) (UniProt P16473). As to the kind of experiment: qHTS assay to identify small molecule agonists of the thyroid stimulating hormone receptor (TSHR) signaling pathway (AID 1224843; calls by dose curve; note: nearly all actives have a fitted effect of over 45% in size). Summed up: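 TSHR-expressing HEK293 cells (800 per well) were exposed to compounds for 30 min at room temperature. cAMP was then detected by HTRF competition with cAMP-d2 and anti-cAMP cryptate, read after 1 h at room temperature. Fifteen concentrations, triplicate.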

A short description of experiment [9]: qHTS assay to identify small molecule agonists of the hypoxia (HIF-1) signaling pathway - cell viability counter screen (AID 1224844; calls by dose curve; note: nearly all actives have a fitted effect of over 50% in size). In outline: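 HRE-bla ME-180 cells, 2,000/well in 0.5% dialyzed FBS medium, treated 17 h at 37C with compounds. Viability read in the same wells as the bla reporter, by CellTiter-Glo luminescence after 30 min at room temperature.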

A short description of experiment [10]: qHTS assay to identify small molecule agonists of H2AX (AID 1224845; active = well fitted activation curve with a large enough effect in the signal ratio in the repeat runs, not every such curve was filed as active; the % refers to the signal ratio). Summed up:
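Wild-type CHO-K1 cells plated overnight, then exposed 3 hr at 37C to compounds at 15 concentrations (0.76% DMSO). Lysed, then HTRF anti-pH2AX(S139)-cryptate/anti-H2AX-d2 detection after 24 hr at room temperature; emissions 665 and 620 nm.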

A short description of experiment [11]: qHTS assay to identify small molecule agonists of the hypoxia (HIF-1) signaling pathway (AID 1224846; active = well fitted activation curve with a large enough effect in the signal ratio in the repeat runs, not every such curve was filed as active; the % refers to the signal ratio). Summed up: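 HRE-bla ME-180 beta-lactamase reporter cells in medium with 0.5% dialyzed FBS, pre-incubated 5 h then exposed to compounds 17 h at 37C, 5% CO2; reporter induction read with CCF4-AM FRET substrate.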
Experiment [12] can be described thus: qHTS assay to identify small molecule agonists of H2AX - cell viability counter screen (AID 1224847; calls by dose curve; note: top concentration of the series differs between compounds; nearly all actives have a fitted effect of over 30% in size). In outline:
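CHO-K1 cells plated overnight at 37C, then exposed 3 h at 37C to compounds at 15 concentrations (0.76% DMSO final). Viability by CellTiter-Glo luminescence after 30 min at room temperature.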

Experiment [13] can be described thus: qHTS assay to identify small molecule antagonists of the estrogen related receptor (ERR) signaling pathway from Tox21 library (AID 1224848). Note: nearly all actives have a fitted effect of over 50% in size. In outline: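 Cells: ERR line, 2,000/well; 6 h preincubation 37 C/5% CO2. Cpd in DMSO via pin tool; 18 h, 37 C. ONE-Glo, 30 min RT, luminescence.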
The nature of experiment [14]: qHTS assay to identify small molecule agonists of the estrogen related receptor (ERR) signaling pathway from Tox21 library (AID 1224849; calls by dose curve; note: nearly all actives have a fitted effect of over 15% in size). As to conditions: ERR reporter cell line, ONE-Glo luciferase, 18 h; at 92.4 µM (top of the series) unless noted. Summed up: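 ERR reporter cells (NTP line) pre-incubated 6 hours at 37 C, then exposed to compounds for 18 hours at 37 C. ONE-Glo luciferase luminescence was read after 30 minutes at room temperature.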

Experiment [15] in a line: qHTS RealTime-Glo MT Cell Viability Assay in HepG2 cells - 24 hour (AID 1224867). Note: nearly all actives have a fitted effect of over 50% in size. In outline: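 Cells + NanoLuc/prosubstrate dispensed (600 cells/well) → 5 h at 37 C/5% CO2 → compounds in DMSO transferred → 40 h incubation at 37 C, luminescence read at 0, 8, 16, 24, 32, 40 h.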
Experiment [16] can be described thus: qHTS RealTime-Glo MT Cell Viability Assay in HEK293 cells - 32 hour (AID 1224868). Summed up: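 Tox21 10K qHTS, HEK293, 600 cells/well, RealTime-Glo reagent co-dispensed with cells; 5 h preincubation, compound by pintool, 37 C, luminescence at 0–40 h.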
A short description of experiment [17]: A CellTox Green Cytotoxicity Assay to monitor cytotoxicity in HEK293 cells - 0 hour (AID 1224869). Note: nearly all actives have a fitted effect of over 50% in size. In outline:
(§1)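 HEK293 cells, 600/well, were preincubated 5 hours and then exposed to compounds at 37 C for up to 40 hours. A cell-impermeant cyanine dye staining dead-cell DNA was read by fluorescence at 0, 8, 16, 24, 32 and 40 h time points.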

Experiment [18] in a line: qHTS RealTime-Glo MT Cell Viability Assay in HepG2 cells - 40 hour (AID 1224870). Note: nearly all actives have a fitted effect of over 50% in size. In outline:
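HepG2 cells mixed with RealTime-Glo MT reagents (NanoLuc plus cell-permeant prosubstrate) were seeded at 600 cells/well, incubated 5 h at 37 C/5% CO2, then pinned with compounds in DMSO; nonlytic luminescence tracked viability during 40 h treatment.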

Experiment [19] is described as follows: A CellTox Green Cytotoxicity Assay to monitor cytotoxicity in HEK293 cells - 40 hour (AID 1224871). Note: nearly all actives have a fitted effect of over 45% in size. Note: potency is the fitted concentration of half-maximal effect. In outline:
as §1

Experiment [20] can be described thus: qHTS assay to identify small molecule antagonists of the constitutive androstane receptor (CAR) signaling pathway - cell viability counter screen (AID 1224837). Note: nearly all actives have a fitted effect of over 45% in size. Summed up: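 HepG2 cells stably carrying hCAR and CYP2B6-2.2kb reporter, stimulated with 50 nM CITCO and compounds at 15 concentrations for 23 h at 37 C. Viability measured by CellTiter-Fluor fluorescence.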
% is set by controls: 0 for no effect and ±100 for the full control effect.

Chain of Thyrotropin receptor (Homo sapiens) (P16473 whole entry, looked up): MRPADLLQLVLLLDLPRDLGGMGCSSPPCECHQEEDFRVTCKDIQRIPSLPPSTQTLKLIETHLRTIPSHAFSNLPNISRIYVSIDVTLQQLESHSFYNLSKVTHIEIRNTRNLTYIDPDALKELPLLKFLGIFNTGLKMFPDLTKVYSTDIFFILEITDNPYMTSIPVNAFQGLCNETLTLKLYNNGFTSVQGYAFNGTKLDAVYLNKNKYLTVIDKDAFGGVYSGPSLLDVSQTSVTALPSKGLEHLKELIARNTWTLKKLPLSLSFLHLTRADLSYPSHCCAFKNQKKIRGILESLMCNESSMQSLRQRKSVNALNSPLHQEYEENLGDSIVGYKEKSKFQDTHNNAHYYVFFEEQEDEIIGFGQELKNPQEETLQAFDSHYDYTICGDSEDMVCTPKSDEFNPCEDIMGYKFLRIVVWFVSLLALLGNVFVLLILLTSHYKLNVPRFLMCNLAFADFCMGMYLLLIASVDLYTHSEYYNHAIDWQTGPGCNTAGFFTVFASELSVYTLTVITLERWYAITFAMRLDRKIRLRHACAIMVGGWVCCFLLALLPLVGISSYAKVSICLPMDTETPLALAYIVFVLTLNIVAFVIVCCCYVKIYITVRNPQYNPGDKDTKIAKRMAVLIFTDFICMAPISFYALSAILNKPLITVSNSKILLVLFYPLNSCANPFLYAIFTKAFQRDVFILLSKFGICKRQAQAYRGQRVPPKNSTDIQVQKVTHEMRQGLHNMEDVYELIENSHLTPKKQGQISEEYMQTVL
Chain of Luciferin 4-monooxygenase (Photinus pyralis) (P08659 whole entry, looked up): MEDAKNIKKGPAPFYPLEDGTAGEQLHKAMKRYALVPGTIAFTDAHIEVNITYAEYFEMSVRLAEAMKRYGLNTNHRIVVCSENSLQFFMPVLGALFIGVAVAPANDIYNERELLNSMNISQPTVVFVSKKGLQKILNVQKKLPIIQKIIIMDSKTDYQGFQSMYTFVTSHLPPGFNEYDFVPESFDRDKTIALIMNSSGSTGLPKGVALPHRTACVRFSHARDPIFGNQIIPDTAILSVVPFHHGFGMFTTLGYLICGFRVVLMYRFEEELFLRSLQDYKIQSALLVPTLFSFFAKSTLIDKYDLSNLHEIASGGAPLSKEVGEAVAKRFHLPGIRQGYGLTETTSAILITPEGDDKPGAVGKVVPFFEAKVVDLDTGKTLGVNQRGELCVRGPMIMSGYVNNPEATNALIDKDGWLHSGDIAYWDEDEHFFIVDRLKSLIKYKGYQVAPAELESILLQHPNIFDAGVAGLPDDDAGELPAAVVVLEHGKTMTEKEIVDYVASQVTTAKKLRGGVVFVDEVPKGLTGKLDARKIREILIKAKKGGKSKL
Chain of Nuclear receptor subfamily 1 group I member 3 (Homo sapiens) (Q14994 whole entry, looked up): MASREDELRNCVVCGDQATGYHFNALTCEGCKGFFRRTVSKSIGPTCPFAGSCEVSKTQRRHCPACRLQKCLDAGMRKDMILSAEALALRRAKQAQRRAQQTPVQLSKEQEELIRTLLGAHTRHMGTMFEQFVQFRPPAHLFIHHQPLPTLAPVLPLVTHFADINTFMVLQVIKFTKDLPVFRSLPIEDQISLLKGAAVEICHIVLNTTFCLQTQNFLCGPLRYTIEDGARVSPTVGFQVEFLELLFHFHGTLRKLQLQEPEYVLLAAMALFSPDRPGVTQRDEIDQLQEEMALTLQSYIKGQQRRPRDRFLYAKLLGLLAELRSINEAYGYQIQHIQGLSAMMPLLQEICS

With `CC(C)C(=O)OC/C=C/c1ccccc1`, the Potency in [1] is 71 µM (active). The Potency result in experiment [2], in experiment [3], in experiment [4], in experiment [5], in experiment [6] and in experiment [7] was “inactive” in each case. Besides, the Potency entry in experiment [8], in experiment [9], in experiment [10], in [12], in experiment [13] and in [15] was “inactive” each time. For the same compound, the Potency entry in [16], in experiment [17], in experiment [18] and in experiment [19] was “inactive” each time. Also, the result in experiment [11] was inactive. The activity change, positive = activation in experiment [14] was 4.91%.

For `CC(C)=CCC[C@](C)(O)[C@@H]1CC=C(C)CC1`, the Potency entry in [1], in [2], in experiment [20], in [5], in experiment [8] and in experiment [9] was “inactive” each time. Moreover, the Potency result in [10], in [15], in experiment [17] and in experiment [18] was “inactive” in each case. The compound was classed as inactive in [11]. Also, the Potency in experiment [19] is 49 µM (active).

Regarding `NC/C=C/C(=O)O`, the Potency entry in experiment [1], in [2], in experiment [3], in [5], in [6] and in experiment [7] was “inactive” throughout. For the same compound, the Potency entry in experiment [8], in experiment [9], in experiment [10], in [12], in [13] and in experiment [15] was “inactive” throughout. For the same compound, the Potency result in experiment [16], in experiment [17], in experiment [18] and in experiment [19] was “inactive” each time. Besides, the activity change, positive = activation in experiment [14] was 6.36% [at 42.5 µM].

`CCOC(=O)[C@H](CCc1ccccc1)N[C@@H](C)C(=O)N1Cc2cc(OC)c(OC)cc2C[C@H]1C(=O)O`: the Potency result in [1], in experiment [2], in [20], in [5], in experiment [8] and in experiment [15] was “inactive” throughout. Further, the Potency entry in experiment [16], in experiment [17], in experiment [18] and in experiment [19] was “inactive” in each case. Besides, the call in experiment [11] was inactive.

In the case of `Oc1ccccc1F`, the Potency result in experiment [1], in [2], in experiment [5], in [8], in experiment [9] and in experiment [10] was “inactive” throughout. Moreover, the Potency entry in experiment [15], in experiment [16], in experiment [17], in experiment [18] and in experiment [19] was “inactive” in each case. In [11], the outcome was inactive.

As for `CCCCCCn1c(=O)c2c(ncn2C)n(C)c1=O`, the Potency result in [1], in experiment [2], in experiment [4], in experiment [5], in [6] and in experiment [7] was “inactive” throughout. For the same compound, the Potency result in [8], in [9], in experiment [10], in experiment [12], in experiment [13] and in experiment [15] was “inactive” throughout. The Potency result in [17], in experiment [18] and in [19] was “inactive” each time. Further, the result in [11] was inactive. Besides, the activity change, positive = activation in experiment [14] is -1.88% [at 42.5 µM].

In the case of `COC(=O)C(C)O` (centres undefined), the Potency result in experiment [1], in experiment [2], in experiment [20], in experiment [5], in [8] and in experiment [10] was “inactive” in each case. The Potency result in experiment [12], in [15], in experiment [16], in [17], in [18] and in experiment [19] was “inactive” in each case. Besides, the call in experiment [11] was inactive.

For the compound `CCOc1ccc(NS(=O)(=O)c2ccc(N)cc2)nn1`, the Potency entry in experiment [1], in experiment [2], in experiment [20], in experiment [5], in experiment [8] and in experiment [9] was “inactive” each time. The Potency entry in experiment [10], in [15], in experiment [17], in experiment [18] and in experiment [19] was “inactive” throughout. Besides, the compound was called inactive in experiment [11].

On to `CCN(CC)CCNC(=O)COc1ccc(Cl)cc1`, for which the Potency entry in [1], in [2], in experiment [4], in experiment [5], in experiment [8] and in [9] was “inactive” in each case. The Potency entry in experiment [10], in [15], in experiment [16] and in experiment [19] was “inactive” throughout. The result in experiment [11] was inactive.

These data come from PubChem BioAssay (Tox21).
